# Several values for one entry are separate records, joined by “and”; a condition that tells them apart may be missing. Identical values can stand only once. Hit rate of the full screen: of about 34,000 compounds, about 290 (0.85%) showed an effect of 50% or more. What follows is part of a selection rich in strong results, with near analogues and random picks from the rest.
# System: Plasmodium falciparum
# Experiment: Plasmodium falciparum sporozoite viability assay
# Format: functional, organism-based
# Set-up: scale not given: in the data most compounds retested in dose-response had high values
SMILES,Percent Effect [%],Percent Effect (10 mM as filed; unlikely as a test dose)
Cc1cnn(CC2CCCN2C(=O)Cc2c(C)noc2Cl)c1 (centres undefined),8.684,
CCc1nc(CNC2CCCc3c2cnn3CC)cs1 (centres undefined),,-15.59% and -14.06%
O=C(CCn1cccn1)NS(=O)(=O)N1CCCc2ccccc21,,88.08% and 94.17% and 83.19%
CCn1ccc(C(=O)N2CCOC(c3nc(-c4cccs4)no3)C2)n1 (centres undefined),,-10.26% and 14.68% and 1.172%
CN(Cc1cccs1)C(=O)Cn1cc(NC(=O)C(C)(C)C)cn1,-1.695,
Cl.Cl.O=C([C@H]1CCCN1)N1CC2(CCNCC2)c2cc(Cl)ccc21,12.41,
Cn1ncc2c1CCCC2NCc1cccnc1 (centres undefined),6.267,
CS(=O)(=O)CCCNC(=O)Nc1sc2ccccc2c1Cl,,-22.09% and -10.77% and -17.84%
Cc1cc2cc(C(=O)N[C@@H]3CC[C@@H](N4CCNC(=O)C4)[C@@H]3O)ccc2o1,-1.506,
CC(=O)Nc1nc(C(=O)N2CCCCC2Cn2cc(C)cn2)cs1 (centres undefined),-12.14,
CC(C)c1n[nH]c(C(=O)Nc2ccnn2C(C)C)c1Br,,92.02% and 87.97% and 88.19%
CC(C)C(=O)N1CCN(Cc2csc(-c3ccccn3)n2)CC1,,63.59% and 62.99% and 41.75%
Cc1cccc(C(=O)N2CCN(C(=O)Cc3ccccn3)CC2)c1C,,0.7402% and -14.31% and -17.8%
Cn1cc(-c2cnc(N3CCOCC3)nc2)cc1C(=O)N1CCOCC1,,-17.52% and -24.5% and -14.42%
COCC1CC2(CCN(c3cccc(C)n3)CC2)CN1c1ncccn1.O=C(O)C(F)(F)F (centres undefined),-2.7,
Cc1cnn(CCC(=O)NS(=O)(=O)N2CCc3ccccc32)c1,,-13.26% and -21.53% and -23.4%
COc1cccc(OCC2CCCN(C(=O)c3cnc(C)nc3O)C2)c1 (centres undefined),-6.706,
CC(C)c1nc2c(n1C)CCN(Cc1nc(-c3ccsc3)no1)C2,,73.25% and 58.56% and 70.51%
CCC(=O)N1CCC(Cc2ccccc2-c2cccc(C)c2)(C(N)=O)C1 (centres undefined),2.181,
Cc1cccc(NC2CCN(C(=O)Nc3ccncc3)CC2)n1,,-1.906% and 4.517% and 18.88%
COc1ccc(-c2ccnc(C3CCNCC3)c2)cc1.Cl,12.14,
Cc1cc(C(=O)N2CCC3(C2)CN(c2cccnc2)C(=O)CN3C)[nH]n1.O=C(O)C(F)(F)F.O=C(O)C(F)(F)F (centres undefined),9.444,
CCOc1ccc(C#N)cc1NCC(=O)NC(=O)Nc1ccccc1,-20.07,

SMILES,Percent Effect [%],Percent Effect (10 mM as filed; unlikely as a test dose)
Cc1csc(NC(=O)[C@@H]2C[C@H]3[C@H](CCN3c3ncccn3)O2)n1.O=C(O)C(F)(F)F,2.312,
O=C(CCc1ccc2c(c1)OCO2)N1CCCC(n2cccn2)C1 (centres undefined),,-3.407% and -9.243% and -9.365%
Cc1cc(C(=O)N2CCCC(C)C2)ccc1NCc1nc(C(C)C)no1 (centres undefined),,54.84% and 44.37% and 61.2%
Cc1c(C)n2c(SCC(=O)N3CCCCCC3)nnc2[nH]c1=O,,-20.75% and -26.48%
CCc1ccc(C(=O)Nc2cccc(CN3CCCC3C(N)=O)c2)cc1 (centres undefined),-39.95,
COCc1noc(-c2ccc(N3CCCCC3COC)nc2)n1 (centres undefined),,46.38% and 65.96% and 53.91%
Cc1cc(NC(=O)CN(C)C2CCCN(c3cccnn3)C2)on1 (centres undefined),6.872,
O=C(Nc1ccc(N2CCCC2)nc1)N1CCc2ccccc2C1,,79.37% and 82.46% and 84.57%
CC(C)(C)c1cn2nc(N3CCOC(Cn4cncn4)C3)sc2n1 (centres undefined),8.052,
NC(=O)c1nc2c(s1)CCN(C(=O)Nc1ccccc1)CC2,13.34,
Cc1cccc(NC(=O)c2sccc2C)n1,7.103,
Cc1nc(C(NC(=O)c2cc(C(C)C)[nH]n2)c2ccccc2)n[nH]1 (centres undefined),1.665,
Cc1nc(C)n(CC2CCCN(CCOc3ccccc3C#N)C2)n1 (centres undefined),12.74,
CC(=O)Nc1nc2c(s1)C1(CCN(C)CC1)Nc1ccccc1S2,12.96,
O=C(O)C(F)(F)F.O=C(c1ccccc1)N1CCCC2(CCN2Cc2cccc(F)c2)C1 (centres undefined),4.203,
Cc1cnn(CC2CN(Cc3nc4ccccc4s3)CCO2)c1 (centres undefined),,55.85% and 70.99% and 46.92%
Cc1cc(N2CCC(c3n[nH]c4nccnc34)CC2)ncn1,7.584,
C[C@]1(O)CN(CCO)CC[C@@H]1Oc1cccc(F)c1,17.57,
Cn1cc(C(=O)N2CCN(Cc3ccccn3)CC2)ccc1=O,-3.259,
CC(=O)N[C@H]1CCO[C@@H](c2cccc(NC(=O)C(C)(C)C)c2)C1,,12.38% and 11.09% and 3.549%
Cn1c(C2CC2)nc2c1CCN(Cc1nc(-c3ccsc3)no1)C2,,19.95% and 27.05% and 21.39%
CN(C)c1nc2c(c(=O)[nH]1)Cc1ccccc1OC2,,9.66% and 16.82%
COCCN(Cc1cccc(C#N)c1)Cc1nc(C)no1,,48.82% and 52.01%

SMILES,Percent Effect [%],Percent Effect (10 mM as filed; unlikely as a test dose)
Cc1nccn1C1CCCN(C(=O)c2sccc2-n2cnnn2)C1 (centres undefined),-0.2931,
O=C1COc2cc(OC[C@@H]3CCCN4CCCC[C@H]34)ccc21,-3.094,
Cc1ccnc(NC(=O)c2cncc(C3CCNCC3)n2)c1,28.13,
COCCNC(=O)C1(CCCc2cccnc2)CCCN1C (centres undefined),16.89,
Cc1cc(NC(=O)c2ccc(CN3CC[C@H](O)C3)cc2)ccc1F,,96.75% and 98.24%
Oc1nnc(-c2cccs2)c2sc(N3CCCC3)nc12,,-6.906% and -7.819%
Cc1ccc(Nc2nccc(C3CCN(C(=O)CN)C3)n2)nc1.Cl (centres undefined),,81.99% and 45.72% and 74.53%
CC1CN(CC(=O)Nc2nccs2)CCN1Cc1nccn1C (centres undefined),-1.162,
CC(C)c1ncc2c(n1)CN(Cc1nc(-c3ccsc3)no1)CC2,18.76,
OC1CCCOC12CCN(CCCOc1ccccc1F)CC2 (centres undefined),2.153,
OCC1CCCN1c1cc(N2CCc3ccccc3C2)ncn1 (centres undefined),3.468,
CCN1CCCC1CNCc1cc2ccccc2[nH]c1=O (centres undefined),24.74,
CC(C)C(NC(=O)Nc1ccccn1)c1cccs1 (centres undefined),14.64,
O=C(CC1CC1)N1CCCn2nnc(CNc3ncccn3)c2C1,2.773,
CC(C)(C)n1ncc2c(=O)n(CC(=O)NCCc3ccccc3)cnc21,,-2.076% and -3.898%
COCCN(C)C(=O)Nc1cc2c(cc1SC)OCCO2,,-20.76% and -19.13%
COCC(=O)N1CCOC(c2cccc(-c3cncnc3)n2)C1 (centres undefined),0.9327,
c1cnc(-c2nc(CN3CCCN(Cc4cccs4)CC3)cs2)nc1,,-6.924% and 13.02% and 13.14%
CN1C[C@@H](C(=O)N2CCOCC2)[C@@]2(CCc3ccccc3C(=O)N2)C1,-1.963,
Cc1cc(-c2cc(F)ccc2C(=O)O)nc(C2CCCCN2C(C)C)n1 (centres undefined),4.863,
Cc1noc(C)c1CC(=O)N1CCCC(n2ccnc2C)C1 (centres undefined),-6.625,
CC(=O)N1CCN(c2ccc3ccc(C(=O)NC4CCCC4)cn23)CC1,-4.944,
CCN1CCN(Cc2coc(-c3cccc(F)c3)n2)CC1,,64.85% and 77.13% and 53.15%

SMILES,Percent Effect [%],Percent Effect (10 mM as filed; unlikely as a test dose)
CCOc1ccc(CC(=O)N2CCCC(n3nc(C)nc3C)C2)cc1 (centres undefined),-2.342,
O=c1cc(N2CCCC2)cnn1CCc1cccc(F)c1,,40.92% and 61.99%
CCc1ccc(CN2CCCCC2c2n[nH]cc2-c2cc(C)no2)cc1.Cl (centres undefined),,63.83% and 48.62% and 58.14%
CCOc1cc(/C=C/c2ncc(C(=O)O)s2)cc(Br)c1OC,6.645,
Cc1cccc(NC(=O)c2cnc(C3CCCNC3)cn2)n1 (centres undefined),,4.473% and -18.26% and -18.86%
CC(C)c1ncc2c(n1)CN(Cc1nc(-c3cccs3)no1)CC2,,13.28% and 7.226% and -0.3719%
O=C(Cc1ccc2c(c1)CCO2)N1CCCC(n2cccn2)C1 (centres undefined),,-20.29% and -14.82% and -23.46%
Cc1cn2c(n1)C(CNCC1=Cc3cc(Cl)ccc3OC1)CCC2 (centres undefined),,86.97% and 100% and 87.02%
O=C(O)c1ccccc1-c1ccc(CN2CCOCC2)cn1,6.918,
CN(C)C(=O)CCNC(=O)Nc1sc2ccccc2c1Cl,,44.04% and 58.57% and 53.39%
Cc1cc(CN2CCN(C(=O)c3sccc3C3CC3)CC2)no1,1.531,
CCOC(=O)c1ccc(NC(=O)Cn2cc(I)cn2)cc1,,-22.37% and -20.15% and -13.35%
Cc1ncccc1NC(=O)[C@@H]1CCO[C@@H]2CCN(c3ccncn3)C[C@H]21,1.798,
COc1cccc(CSCC2=Nc3ccccc3S(=O)(=O)N2)c1,-15.51,
COCCN1CCC2(CCN(C(=O)c3ccc(F)cc3)CC2)C1=O,6.318,
CC(C(=O)NCc1ccnc(N2CCOCC2)c1)n1cccn1 (centres undefined),3.476,
O=C(NCC1CCOC1)Nc1ccc(OCC(F)(F)F)nc1 (centres undefined),-8.857,
CN1CCC(c2cnc(NCc3nccn3C)cn2)CC1,,45.14% and 64.85% and 67.7%
c1csc(-c2nc(CN3CCOC(Cn4cncn4)C3)cs2)c1 (centres undefined),,44.25% and 56.8% and 40.33%
COCCOCC(=O)Nc1ccc(C)cc1F,-13.64,
